Data from PubChem BioAssay (NCI).
Compounds without any hit were thinned out: in the full panel of roughly 83,000, 20% have a hit.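 Interpretation: 100, growth as untreated; towards 0, rising growth inhibition; 0, no net growth; 0 to -100, cell death. Compounds scoring below 10 were considered active.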 Activity calls are given as the source filed them.

Tests used:
Assay in all cases: NCI-60 one-dose screen, 48 h (100 = growth as untreated, 0 = no growth, -100 = all killed)
Settings in all cases: 10 µM unless noted
[1] = tested on: T-47D breast
[2] = tested on: BT-549 breast
[3] = tested on: MDA-MB-435 melanoma
[4] = tested on: SW-620 colon
[5] = tested on: MCF7 breast
[6] = tested on: HCT-116 colon
[7] = tested on: HCC-2998 colon
[8] = tested on: KM12 colon

Measured: growth

COc1ccc(/C=C/C(=O)NCC(C)O)cc1 (stereo not given)
inactive: [1] 97.2% | [2] 97.6% | [3] 104% | [4] 101% | [5] 94.9% | [6] 91.3% | [7] 100% | [8] 99.9%

Nc1nc2c(c(=O)[nH]1)C(c1ccc3c(c1)OCO3)C=C(C(=O)O)N2 (stereo not given)
inactive: [1] 106% | [2] 91.9% | [3] 97.7% | [4] 106% | [5] 92.7% | [6] 99.4% | [7] 104% | [8] 110%

CN1CCN(CC#CCn2c3c(c4ccccc42)C[C@]2(C)[C@H]4CC[C@@H]5[C@H]6[C@H]7OC(=O)[C@@]6(CCC7(C)C)CC[C@@]5(C)[C@]4(C)CC[C@H]2C3(C)C)CC1
inactive: [1] 104% | [2] 89.5% | [3] 97.8% | [4] 91.2% | [5] 67.7% | [6] 35.1% | [7] 106% | [8] 93.7%

CCCC1CCCCN1C(=O)OCC(C)C (stereo not given)
inactive: [1] 104% | [2] 114% | [3] 100% | [4] 98.4% | [5] 100% | [6] 103% | [7] 125% | [8] 105%

CC(=O)OCCCCCCn1c2ccccc2c2c3c(c4c5ccccc5n(C)c4c21)C(=O)N(O)C3=O
inactive: [1] 42.9% | [2] 69.2% | [3] 75.9% | [4] 76.4% | [5] 30.4% | [6] 48.6% | [7] 76% | [8] 68.8%

COc1ccc(-c2nc(SCC(=O)Nc3ccc(C(C)=O)cc3)[nH]c(=O)c2C#N)cc1
inactive: [1] 89.4% | [2] 82.2% | [3] 111% | [4] 112% | [5] 97.5% | [6] 76.3% | [7] 105% | [8] 101%

O=C1NC(c2ccc(Cl)c(Cl)c2)=C/C1=C\c1ccccc1
inactive: [1] 12.5% | [2] 86.2% | [3] 86.6% | [4] 56.8% | [5] 63.1% | [6] 26.5% | [7] 103% | [8] 89.2%

CCc1ccc(-c2ccc(Nc3ccccc3)nn2)cc1S(N)(=O)=O
inactive: [1] 53.3% | [2] 83.3% | [3] 36.1% | [4] 54.1% | [5] 84.3% | [6] 72.6% | [7] 85.4% | [8] 40.6%

Cc1cc(Cl)nc(N(CCCNc2ccnc3cc(Cl)ccc23)Cc2ccco2)n1
inactive: [3] 22.8% | [4] 20% | [5] 12.2% | [7] 22% | [8] 22.4%
active: [1] 3.69% | [2] 8.06% | [6] 3.68%

N#CC1c2ccccc2-c2ccccc2N1C(=O)c1ccccc1 (stereo not given)
inactive: [1] 73.7% | [2] 21.5% | [4] 27.3% | [5] 22.3%
active: [3] -13.6% | [6] 6.83% | [7] -46.1% | [8] 5.94%

Cc1csc(-c2ccc3c(c2)COC3(CCCN(C)C)c2ccc(F)cc2)c1 (stereo not given)
inactive: [2] 76.6% | [4] 22.7% | [5] 17.1% | [8] 14.4%
active: [1] -37.5% | [3] -30.3% | [6] -26.7% | [7] -50.7%

Cc1[c-]onc1C.Cc1[c-]onc1C.[Ag].[Ag].[NH-]S(=O)(=O)c1ccc(N=Nc2cc(N=Nc3ccc(S([NH-])(=O)=O)cc3)c3c(NC(=O)C(Cl)Cl)cccc3c2OC(=O)C(Cl)Cl)cc1
active: [1] -11.9%
inactive: [2] 94.6% | [3] 74.3% | [4] 58.1% | [5] 35.7% | [6] 71.9% | [7] 107% | [8] 71.5%

C=C(C)[C@@H]1CC[C@]2(C(=O)N3CCCNCC3)CC[C@]3(C)[C@H](CC[C@@H]4[C@@]5(C)CCC(=O)C(C)(C)[C@@H]5CC[C@]43C)[C@@H]12
inactive: [1] 83.9% | [2] 93.6% | [3] 95.5% | [4] 93.5% | [5] 91.4% | [6] 71.6% | [7] 103% | [8] 98.7%

Nc1nc2c3ccncc3cc(-c3cccc(Cl)c3)c2c2cnccc12
active: [6] 5.95%
inactive: [1] 32% | [2] 37% | [3] 66.8% | [4] 36.5% | [5] 33.4% | [7] 74.9% | [8] 46.2%

COC(=O)[C@]12CC[C@@H](C)[C@H](C)[C@@H]1C1=CC[C@@H]3[C@@]4(C)C[C@@H](OC(C)=O)[C@H](OC(C)=O)[C@@](C)(COC(C)=O)[C@@H]4[C@H](O)C[C@@]3(C)[C@]1(C)CC2
active: [1] -13.6% | [2] 0.787% | [5] 5.21% | [6] 9.38% | [7] 5.84% | [8] 8.42%
inactive: [3] 17.4% | [4] 20.7%

c1ccc(-c2nc(Nc3ccc(-c4nc5ccccc5[nH]4)cc3)nc(N3CCOCC3)n2)cc1
active: [1] -62.3% | [3] -81.1% | [4] -82.9% | [5] -76.2% | [6] -81.5% | [7] -80.7% | [8] -76.6%
inactive: [2] 33.7%

Fc1ccc(NCc2nnc(-c3ccc(Cl)cc3)o2)cc1
inactive: [1] 57% | [2] 77.8% | [3] 94.8% | [4] 90.4% | [5] 55.2% | [6] 53.7% | [7] 98% | [8] 84.8%

COc1ccc(C2CC(=O)c3c(nc4ccc(Cl)cc4c3N)C2)cc1 (stereo not given)
inactive: [1] 109% | [2] 102% | [3] 93.6% | [4] 106% | [5] 95.6% | [6] 100% | [7] 111% | [8] 103%

CCOc1ccc(NC(=O)c2ccccc2-c2ccccc2C(=O)O)cc1
inactive: [1] 103% | [2] 108% | [3] 104% | [4] 107% | [5] 97.4% | [6] 103% | [7] 103% | [8] 110%

Fc1ccc(Nc2nnc(-c3ccc(Cl)cc3)o2)cc1
inactive: [1] 66.2% | [2] 99% | [3] 111% | [4] 105% | [5] 75.4% | [6] 85.1% | [7] 98.9% | [8] 97.8%

O=C1CCN2C(=O)Nc3ccccc3C2C1 (stereo not given)
inactive: [1] 100% | [2] 109% | [3] 97.5% | [4] 99.8% | [5] 95.3% | [6] 98.6% | [7] 100% | [8] 106%

CN1CCN(CCOc2ccc(-c3cnc4c(-c5cccc(F)c5)cnn4c3)cc2)CC1
inactive: [1] 56.9% | [2] 92.8% | [5] 37.4% | [6] 23.9% | [7] 63.2% | [8] 11.4%
active: [3] -47.8% | [4] -28.7%

COc1ccc2c(c1)c(-c1nc(-c3c[nH]c4ncccc34)cs1)cn2CCN
inactive: [1] 25.7% | [2] 88.2% | [3] 68.9% | [4] 55.3% | [5] 36.5% | [6] 53.5% | [7] 94.9% | [8] 24.4%

COc1ccc(-c2n[nH]nc2-c2cc3ccccc3s2)cc1O
active: [3] -32.9%
inactive: [1] 43.8% | [2] 24.1% | [4] 26.6% | [5] 19.7% | [6] 18.2% | [7] 29.2% | [8] 22.7%

COc1cnc2c(c1)C(=O)c1c-2n(CCCN2CCN(CCO)CC2)c(=O)c2cc([N+](=O)[O-])ccc12
inactive: [1] 64.4% | [2] 65.6% | [3] 40.8% | [7] 80% | [8] 32.4%
active: [4] -48.8% | [5] -6.37% | [6] -87.6%

COC(=O)CNc1nc(N(C)O)nc(N(C)O)n1
inactive: [1] 64.8% | [2] 66.9% | [3] 65.7% | [4] 42.8% | [5] 30.7% | [6] 13.8% | [7] 23.4% | [8] 45.2%

C=C1C(=O)O[C@H]2[C@H]1CC/C(COC(=O)N[C@H](Cc1c[nH]c3ccccc13)C(=O)OC)=C\CC[C@@]1(C)O[C@@H]21
active: [1] -45.3% | [4] -1.92% | [6] -58.2%
inactive: [2] 26.4% | [3] 54.8% | [5] 14.7% | [7] 101% | [8] 92.6%

COc1cccc(-c2nn(-c3ccccc3)cc2-c2ccnc(NCCCO)c2)c1
inactive: [1] 26.7% | [2] 55.2% | [4] 21.3% | [5] 29.5% | [6] 22.9% | [7] 65.5% | [8] 34.1%
active: [3] -15.5%

C=C1C(=O)O[C@H]2[C@H]1CC/C(COC(=O)NCc1c[nH]c3ccccc13)=C\CC[C@@]1(C)O[C@@H]21
inactive: [1] 37.8% | [2] 50.7% | [3] 46.9% | [5] 17.1% | [7] 97.9% | [8] 96.9%
active: [4] 2.62% | [6] -12.3%

COc1ccc(C(=O)c2ccc(C)cc2)c(OC)c1OC
inactive: [1] 90% | [2] 86.7% | [4] 33.6% | [5] 72.2% | [6] 58.4% | [7] 75.9% | [8] 47.2%
active: [3] -25.2%
